CD11b adhes enh = enhancers of human CD11b/CD18 binding to fibrinogen. P05107+P11215. K562 CD11b/CD18 adhesion to fibrinogen, ATPlite luminescence. activation, % at 10 µM. hit rate 0.07% among 93,000. AID 1499;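 active means 10 µM primary screen giving 50% or more activity, confirmed by 40% or more on retest at that dose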
Target sequence (P05107 whole entry, looked up, other chains not shown): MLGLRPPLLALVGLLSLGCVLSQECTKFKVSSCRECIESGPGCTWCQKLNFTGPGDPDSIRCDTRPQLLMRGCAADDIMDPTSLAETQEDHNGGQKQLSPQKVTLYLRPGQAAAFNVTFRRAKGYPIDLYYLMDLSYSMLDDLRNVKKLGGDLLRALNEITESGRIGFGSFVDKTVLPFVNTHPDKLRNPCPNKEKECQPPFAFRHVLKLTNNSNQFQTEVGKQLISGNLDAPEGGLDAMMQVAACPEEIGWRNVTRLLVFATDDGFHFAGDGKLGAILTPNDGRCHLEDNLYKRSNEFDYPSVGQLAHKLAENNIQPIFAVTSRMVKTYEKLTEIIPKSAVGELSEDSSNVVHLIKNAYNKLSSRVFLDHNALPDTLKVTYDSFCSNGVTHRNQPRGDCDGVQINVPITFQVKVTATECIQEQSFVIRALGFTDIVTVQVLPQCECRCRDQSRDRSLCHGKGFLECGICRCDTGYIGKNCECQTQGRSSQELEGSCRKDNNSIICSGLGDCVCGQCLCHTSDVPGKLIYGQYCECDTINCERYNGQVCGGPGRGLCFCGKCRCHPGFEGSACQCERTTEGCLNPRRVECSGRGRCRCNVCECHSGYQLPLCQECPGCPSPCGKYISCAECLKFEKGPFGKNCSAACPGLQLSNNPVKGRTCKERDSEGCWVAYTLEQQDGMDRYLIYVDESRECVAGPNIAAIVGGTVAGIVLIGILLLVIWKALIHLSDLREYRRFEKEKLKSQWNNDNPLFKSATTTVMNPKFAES
Phagocytosis inh = macrophage phagocytosis inhibition; J774A.1 macrophage IgG-bead phagocytosis, imaging; AID 1029; hit rate 0.07% among 110,000; inhibition, % at 5 µM;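 active means inhibition above the mean of the plate negative controls plus 5 SD, cut at about 13% in these data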;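 further: phagocytic index as fraction of beads internalized from green versus red external bead signal; plate controls were DMSO negative control for no effect and cytochalasin-D positive control for full effect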
CD11b adhes inh = blocks human CD11b/CD18 adhesion to fibrinogen | P05107+P11215 | K562 CD11b/CD18 adhesion to fibrinogen, ATPlite luminescence; Mn2+ added to activate the integrin | inhibition, % at 10 µM | hit rate 0.54% among 93,000 | AID 1497;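 active means primary inhibition of 50% or more at 10 µM, then 40% or more on retest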
TNAP act mid DEA = human TNAP activation, intermediate phosphate acceptor; P05186; purified TNAP, CDP-star luminescence, 100 mM DEA, 30 min; hits give high values; scale: 0 levamisole-inhibited, 1 vehicle-only enzyme; activation factor at 20 µM; 64,000 tested, under 10 active;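 active means activation factor of at least 2 at 20 µM, relative to controls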
FAK blocker = blocks human focal adhesion kinase activity. Q05397. biochemical FAK kinase activity assay. inhibition, %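 (tested at 7 µM)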. hit rate 0.84% among 97,000;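 further: 0% = DMSO and 100% = reference compound high control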
FAK inh conf = confirmation of human focal adhesion kinase (FAK) inhibitors. shares compounds with FAK blocker. FAK kinase biochemical inhibition assay. hit rate 28% among 750. AID 794. inhibition, % at 7 µM
The depositor's hits bear a star; / = no result given. An excerpt weighted towards active compounds, which were near 0.96% of everything screened. Unless noted, no stated cut-off is given here; in the data, active means inhibition above about 19%; inactive means the rest.

SMILES	CD11b adhes enh	Phagocytosis inh	CD11b adhes inh	TNAP act mid DEA	FAK blocker	FAK inh conf
COc1ccc(-c2nc(-c3ccccc3)c(-c3cccs3)[nH]2)cc1OC	-2	0	1	/	24*	17
CN1C=CC(=C2C(=O)c3ccccc3C2=O)C=C1	-1	0	16	0.9	15	/
CC1CC(C)CN(Cc2nc3c(c(=O)n(C)c(=O)n3C)n2Cc2ccccc2Cl)C1 (centres undefined)	/	/	/	0.9	/	/
Cn1c(=O)[nH]c(=O)c2c1nc(N1CCOCC1)n2CCSc1nc2ccccc2[nH]1	/	/	/	/	-9	/
O=C1c2ccccc2-c2onc3ccc(NCCCn4ccnc4)c1c23	31	-2	7	0.8	36*	27*
O=C1Nc2ccccc2S/C1=C/Nc1cccc(Cl)c1	21	/	-1	/	26*	6
COc1ccc(C(=O)Nc2nnc(-c3ccco3)s2)cc1	-2	0	22	/	-2	/
Cc1nn(-c2nnc(NC3CCCCC3)nn2)c(C)c1Br	/	-2	/	/	/	/
N/C(=N\OC(=O)c1cccc2ccccc12)c1cccc([N+](=O)[O-])c1	/	/	/	/	28*	7
COc1ccc2c3c(cccc13)N(C)N=C2C	14	0	-29	/	34*	11
O=C(NC1CCCCC1)c1cccc(Cn2cc(Cl)cn2)c1	-2	/	1	/	0	/
COc1ccc([N+](=O)[O-])cc1N(CC(=O)NCCC1=CCCCC1)S(C)(=O)=O	/	-2	/	/	/	/
CCOc1cc(/C=C2/C(=O)N(c3ccccc3)N=C2C)ccc1OC(=O)c1ccco1	/	/	/	/	-6	/
C=C(c1cccc2ccccc12)P(=O)(O)O	-4	2	-6	0.8	29*	20*
Cc1cccc(N/C(N)=N/c2nc(C(F)(F)F)cc(=O)[nH]2)c1C	/	0	/	/	/	/
O=C(N/N=C/c1ccc(F)cc1)c1cc(-c2ccco2)nc2ccccc12	/	/	/	/	72*	45*
Cc1cc([N+](=O)[O-])cnc1N1CCOCC1	/	-3	/	/	/	/
COc1ccc(N/N=C(/C#N)S(=O)(=O)c2nsc(C)c2C#N)cc1	1	1	3	/	1	/
Cc1cc2nc(C)n(CCCNC(=O)Nc3cccc4ccccc34)c2cc1C	1	-1	46	/	4	/
Nc1c(C(=O)Nc2ccccc2)sc2nc(-c3ccco3)ccc12	1	-1	-3	0.9	26*	-3
CNC(=O)Cn1nc(C)c2ccccc2c1=O	-4	-1	-7	1	3	/
O=C(COc1cccc(C(F)(F)F)c1)Nc1ccc(S(=O)(=O)N2CCCC2)cc1	3	-3	27	1	5	/
CC(=O)c1ccc(NC(=O)c2ccc3nc(-c4ccco4)c(-c4ccco4)nc3c2)cc1	81	0	-10	/	84*	30*
Cc1ccc(C)c(N(CC(N)=O)S(C)(=O)=O)c1	0	0	-8	0.9	-2	/
Cc1cccc(N2CSC3=C(C#N)C(c4ccc(C)o4)CC(=O)N3C2)c1 (centres undefined)	110	0	-20	/	24*	9
SMILES	CD11b adhes enh	Phagocytosis inh	CD11b adhes inh	TNAP act mid DEA	FAK blocker	FAK inh conf
Cc1cccc(N2C(=S)N=C(Nc3c(C)cccc3C)C23CCOC(C)(C)C3)c1 (centres undefined)	-1	0	13	/	-1	/
Cc1nn(CC(=O)Nc2ccc3c(c2)oc2ccccc23)c(=O)c2ccccc12	-2	-1	-3	0.8	29*	16
COc1ccc(Cc2nnc3n2N=C(c2cc4ccccc4o2)CS3)cc1OC	/	/	/	0.9	-1	/
O=C(CSc1nc2ccccc2[nH]1)Nc1ccc2c(c1)OCCO2	5	-1	-4	1	2	/
C=CCc1c(C)c(C#N)c2nc3ccccc3n2c1N1CCN(C)CC1	/	/	/	1.1	/	/
COCCCNc1c2c3c(cccc3[nH]c1=O)C(=O)c1ccccc1-2	0	3	10	0.9	20*	10
N#CC(C(=O)NC1CCCCC1)=C1CCCCCC1	/	5	/	/	/	/
Nc1[nH]nc2nc(N3CCOCC3)nc(-c3ccccc3)c12	-1	2	1	1	24*	4
Cn1c2c(c(=O)n(C)c1=O)C1(C(=O)Nc3ccccc31)C(C#N)=C(N)O2 (centres undefined)	/	/	/	/	-1	/
COC(=O)C1=C(C)NC2=C(C(=O)CC(c3cccs3)C2)C1c1ccsc1 (centres undefined)	2	0	2	0.9	22*	21*
CCCc1cc(C(N)=O)c(NC(=O)c2ccco2)s1	-7	-1	-16	0.9	27*	10
O=C(Cn1c2ccccc2c(=O)c2ccccc21)N/N=C/c1cc([N+](=O)[O-])ccc1N1CCCCCC1	107*	/	-9	/	69*	80*
CN1CCc2c(sc3ncn4nc(-c5ccccc5O)nc4c23)C1	-1	0	-2	0.9	23*	28*
O=C(c1ccc2nc(-c3ccco3)c(-c3ccco3)nc2c1)N1CCN(c2ncccn2)CC1	1	-8	-4	/	55*	-3
Clc1ccc(OCc2nn3c(-c4ccco4)nnc3s2)c(Cl)c1	29	0	-2	0.9	39*	18
Brc1cc(Br)c2nc(-c3cccs3)ccc2c1	7	-1	10	/	-4	/
CC1CCC(C(C)C)C(OC(=O)CSc2nc(N)cc(=O)[nH]2)C1 (centres undefined)	/	/	/	/	-3	/
O=C(CCn1cnc(-c2ccccc2)c1-c1ccccc1)N/N=C/c1ccccc1O	4	-3	7	/	/	/
Cc1nc2ccccc2c(=O)n1NC(=O)Cc1ccc(Br)cc1	/	/	/	/	2	/
c1cncc(-c2nc3ccccc3[nH]2)c1	/	/	/	/	28*	3
Cc1c(O)c(CN2CCCC2)cc2c1oc(=O)c1ccccc12	3	-1	-4	0.9	40*	12
O=C(c1cccs1)[C@@H]1[C@@H]2C(=O)N(Cc3ccc4c(c3)OCO4)C(=O)[C@@H]2C2c3ccccc3C=CN21 (some centres undefined)	2	1	-8	/	20*	9
CC(OC(=O)CNC(=O)c1ccccc1F)C(=O)Nc1nc(-c2ccccc2)cs1 (centres undefined)	/	3	/	/	/	/
O=C(Nc1nncs1)C1COc2ccccc2O1 (centres undefined)	1	-2	-2	0.9	0	/
CCc1nc(SCC(=O)c2ccc3c(c2)OCCO3)c2ccccc2n1	3	0	22	/	22*	8
SMILES	CD11b adhes enh	Phagocytosis inh	CD11b adhes inh	TNAP act mid DEA	FAK blocker	FAK inh conf
c1coc(-c2nc3c4c5c(sc4ncn3n2)CCCC5)c1	-2	6	-9	1	1	/
O=C(CSc1nc2ccccc2o1)Nc1ccc(N2CCOCC2)cc1	/	/	/	1	4	/
O=C(O)C1CCN(S(=O)(=O)/C=C/c2ccccc2)CC1	-6	/	16	/	0	/
Cc1ccc(-c2c[n+](CC(=O)OCc3ccccc3)c3n2CCC3)cc1	/	-4	/	/	/	/
COc1ccc(C2C(C(C)=O)=C(C)N=c3s/c(=C\c4ccc5c(c4)OCO5)c(=O)n32)c(OC)c1 (centres undefined)	/	/	/	0.8	-1	/
COc1ccc2nc(C)cc(SCC(=O)N/N=C/c3cccc4ccccc34)c2c1	65	0	10	/	32*	23*
